Compound activity (PubChem BioAssay)
This is a sample that favours compounds with a hit; in the whole collection about 4.8% have one here.
ssDAF-12 act – S. stercoralis DAF-12 nuclear receptor activators, primary screen, cell-based, luminescence, HEK293, GRIP1 co-expression, lit1-tk-luc | Nuclear hormone receptor DAF-12 (Strongyloides stercoralis) | HEK293 ssDAF-12/GRIP1 lit1-tk-luc reporter; % of 3 µM dafachronic acid response | activation, % at 6.8 µM | hit rate 1% among 370,000 | AID 652126, 2013;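 active = activation above the mean over all tested compounds plus 3 SD, cut at about 0.9% in these data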;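 also: 0% = DMSO-only wells and 100% = 3 µM delta7-dafachronic acid wells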
hcDAF12 agonist – H. contortus DAF-12 nuclear receptor activators, primary screen, cell-based, luminescence, HEK293, lit1-tk-luc reporter | HEK293 hcDAF-12 lit1-tk-luc reporter; 0% DMSO, 100% Δ7-dafachronic acid | activation, % at 6.8 µM | hit rate 1.4% among 370,000 | AID 652067, 2013;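 active = activation above the mean of all tested compounds plus 3 SD, cut at about 5.5% in these data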;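 also: 100% = response to 3 µM Δ7-dafachronic acid high control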
Rev-erbA mod – modulators of Rev-erb alpha DNA binding, primary screen, biochemical, FITC-DNA, fluorescence polarization, uHTS; Nuclear receptor subfamily 1 group D member 1 (Homo sapiens), P20393; Rev-erbα–FITC-DNA binding, 90 min; activity, % at 10 µM; hit rate 0.79% among 370,000; AID 1259318, 2017;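 active = activity above about 14%, limit read from the data; passing the limit was not always enough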;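 also: 0% = DMSO wells with 35 nM protein and 100% = DMSO wells with 750 nM protein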
hgDAF-12 ag – H. glycines DAF-12 receptor agonists, primary screen, cell-based, luminescence, HEK293, GAL4 fusion, UAS-luciferase. Nuclear hormone receptor DAF-12 (Heterodera glycines), GAL4 fusion. HEK293 GAL4-hgDAF12 UAS-luciferase reporter, agonist luminescence; normalized to butyrate control. activation, % at 6.8 µM. hit rate 1.8% among 370,000;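 active = activation above a cutoff set at the mean of all screened compounds plus 3 SD, cut at about 10% in these data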;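 also: 0% = DMSO wells and 100% = sodium butyrate wells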
DAX1 inh-1 – DAX1 (NR0B1) inhibitors on StAR promoter, primary screen, cell-based, luminescence, SF-1 (NR5A1), full-length DAX-1 | HEK293T StAR-luciferase reporter, SF-1/DAX-1 repression relief | inhibition, % at 6.8 µM | hit rate 1.1% among 370,000 | AID 652010, 2013;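 active = inhibition above the mean over all tested compounds plus 3 SD, cut at about 3.6% in these data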;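 also: 0% = DAX-1 cells with DMSO and 100% = cells lacking DAX-1 with DMSO; higher inhibition means more luminescence from relief of DAX-1 repression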
DAX1 inh-2 – DAX1 (NR0B1) inhibitors, primary screen, cell-based, HEK293, Gal4-DAX1, luciferase luminescence; HEK293 Gal4-DAX1 luciferase reporter; hit rate 0.99% among 340,000; inhibition, % at 6.75 µM; Nuclear receptor subfamily 0 group B member 1 (Homo sapiens), P51843;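 active = inhibition above the mean over all tested compounds plus 3 SD, cut at about 4.2% in these data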;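 also: 0% = DAX1-transfected cells with DMSO and 100% = empty-vector control cells with DMSO; inhibition shows as a rise in luminescence from relieved DAX1 repression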
Target sequence (P51843 207-470 limits assumed): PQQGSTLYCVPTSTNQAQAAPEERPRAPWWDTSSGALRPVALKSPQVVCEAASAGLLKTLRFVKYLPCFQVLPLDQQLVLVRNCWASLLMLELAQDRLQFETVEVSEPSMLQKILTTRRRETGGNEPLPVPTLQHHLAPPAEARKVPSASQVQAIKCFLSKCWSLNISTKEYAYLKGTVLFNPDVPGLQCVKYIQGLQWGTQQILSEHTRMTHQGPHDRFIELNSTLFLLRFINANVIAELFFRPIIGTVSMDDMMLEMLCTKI
LXRb hcDAF ctr – LXR agonists, Gal4 luciferase reporter, confirmation, counter-screen for hcDAF-12 agonist project, cell-based, luminescence, HEK293, H. contortus campaign; shares compounds with hcDAF12 agonist; 3,400 tested, under 10 active; activation, % at 6.8 µM; HEK293 Gal4-LXR tk-luc reporter, 24 h; normalized: DMSO 0%, positive control 100%;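 active = mean percent activation of the reporter above a cutoff set as the average over tested compounds plus their standard deviation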
hcDAF12 conf – H. contortus DAF-12 receptor agonists, confirmation, cell-based, luminescence, HEK293, lit1-tk-luc, triplicate. shares compounds with hcDAF12 agonist. HEK293 hcDAF-12 lit1-tk-luc reporter; % of Δ7-dafachronic acid response. activation, % at 6.8 µM. hit rate 61% among 3,400;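 active = mean activation across triplicate tests above the threshold derived from the earlier primary screen, cut at about 5.5% in these data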;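 also: 0% = DMSO only wells and 100% = 3 µM Δ7-dafachronic acid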
The depositor's hits bear a star; . = no result given.

SMILES	ssDAF-12 act	hcDAF12 agonist	Rev-erbA mod	hgDAF-12 ag	DAX1 inh-1	DAX1 inh-2	LXRb hcDAF ctr	hcDAF12 conf
CSc1sc(C(=O)NNC(C)=O)c2c1C1(CCC2)SCCS1	-1	-2	-3	-3	0	-2	.	.
CCOc1cccc2sc(NC(=O)CC)nc12	-1	-3	-1	-1	0	0	.	.
O=C(Nc1ccccc1N1CCCC1)c1cc2ccccc2o1	1.9*	7.5*	-3	12*	2	1	0	6.7*
COc1ccc2c(/C=N/Nc3ccc(C(=O)O)cc3)c[nH]c2c1	0.9*	10*	0	7	2	-1	1	10*
O=C(Nc1ccccc1N1CCCCC1)c1ccc(-c2cccc(Cl)c2)o1	-1	7.4*	-4	2	0	-2	0	5
Cc1cc(/C=C2\Cc3ccccc3C2=O)c(C)n1-c1ccccc1	1	9.0*	1	8	1	-1	0	-1
CC(=O)Oc1ccc2occ(C(=O)c3ccccc3)c2c1	0	4	-2	9	1	.	.	.
CCCn1c2ccc(C)cc2c2nnc(SCCN3CCCCC3)nc21	0	9.3*	-1	0	1	0	0	5
CCCCNC(=O)NS(=O)(=O)c1ccc(NC(=O)CSc2nnc(-c3ccc(Cl)cc3)n2N)cc1	-1	4	-2	0	-1	.	.	.
O=C(O)c1cc(N/N=C/c2c[nH]c3ccccc23)ccc1Cl	3.2*	8.6*	2	2	0	2	0	10*
COc1ccc2c(c1)CCCN2C(=O)C1CCCN(S(=O)(=O)c2ccc(Cl)s2)C1 (stereo not given)	0	-1	5	-1	-1	.	.	.
CC(C)c1nc(N(C)S(C)(=O)=O)nc(-c2ccc(F)cc2)c1/C=C/[C@@H](O)C[C@@H](O)CC(=O)O	.	.	1	.	.	.	.	.
O=C(C(=O)N1CCN(S(=O)(=O)c2ccc(Cl)cc2)CC1)c1cccc(C(F)(F)F)c1	-1	-1	-7	1	1	.	.	.
Cc1cccc(NC(=O)c2c(O)c3ccccc3n(C)c2=O)c1	1.1*	7.5*	15	5	1	1	1	12*
c1ccc(-c2cnc(CSc3nnc4ccccn34)o2)cc1	0	8.5*	-3	12*	3	2	1	5.8*
O=C(N/N=C/c1c(Cl)cccc1Cl)c1cccc(F)c1	.	.	0	.	.	0	.	.
O=C(c1sccc1Cl)N1CCC(n2nnc3ncccc32)CC1	-2	-2	3	-1	1	.	.	.
CCOC(=O)c1nn(-c2ccc(C)cc2)c2nc(Nc3ccccc3)cc(=O)n12	-1	0	-3	1	-1	0	.	.
Cc1ccc(-c2nc3cccnc3s2)cc1NC(=O)c1ccco1	0	13*	-5	9	2	1	0	4
Cn1c(O)c(N=Nc2ccccc2[N+](=O)[O-])c2ccccc21	2.6*	11*	-3	11*	1	2	0	9.0*
c1ccc(-c2cc(-c3nnc4sc(Cc5cccs5)nn34)[nH]n2)cc1	-1	-2	-9	-1	0	.	.	.
Cc1c(C(=O)NC2CCCCC2)oc2ccc(F)cc12	1	18*	-1	10*	1	4	1	8.3*
CC(=O)CCN1CCSCCS1(=O)=O	-1	-2	2	-2	-1	.	.	.
Cc1ccc2cn[nH]c2c1N	1	6.9*	3	3	-1	0	0	4
CCOC(=O)[C@@]12CN(C(=O)OC(C)(C)C)CC=C1N(Cc1ccc(OC)cc1)C(=O)[C@H]2CC(=O)NCCc1ccccc1OC	-2	-2	-1	1	0	.	.	.
SMILES	ssDAF-12 act	hcDAF12 agonist	Rev-erbA mod	hgDAF-12 ag	DAX1 inh-1	DAX1 inh-2	LXRb hcDAF ctr	hcDAF12 conf
COCCCN1C(=O)[C@H](CC(=O)NCc2cccc3ccccc23)[C@]2(C(=O)OC)CCCCC=C12	-1	-1	7	1	-1	.	.	.
Cn1ccc(C(=O)N/N=C/c2c[nH]c3ccccc23)n1	0.9*	12*	5	8	0	2	0	5
COc1cc2c(cc1NC(=O)Nc1ccc(C)cc1)oc1ccccc12	-1	8.5*	6	7	0	-1	0	1
Cc1nc(SCc2nc3ccc(F)cc3[nH]2)c2oc3ccccc3c2n1	-1	0	-3	2	-1	-1	.	.
COC(=O)[C@]12C[C@H](CC(=O)NCc3ccc(C)o3)C(=O)N(CCc3ccc(OC)c(OC)c3)C1=C[C@H](C(C)C)O[C@@H]2C1CC1	-1	-4	1	1	-1	.	.	.
O=C1NCCCC1C(=O)N/N=C/c1ccccc1O (stereo not given)	0	7.5*	2	2	0	3	0	2
O=C(Nc1ccccc1)C(=O)Nc1cccnc1	1	9.3*	5	10	3	1	1	5
O=C(Nc1nnc(SCC(=O)N2CCCc3ccccc32)s1)c1ccccc1	-1	8.0*	4	7	1	-2	0	4
O=C(NC1=NCCS1)c1sc2cc(F)ccc2c1Cl	1.3*	9.4*	1	11*	2	3	2	15*
CCN(Cc1cn(Cc2ccc(C)cc2)nn1)S(=O)(=O)c1ccccc1Br	-1	-3	1	1	0	.	.	.
COC(=O)c1cn(-c2nc3ccccc3s2)nn1	0	7.8*	-4	0	0	.	0	3
O=C(Nc1ccc2c(c1)OCCO2)C(c1ccncc1)n1c(=O)c(-c2cc3ccccc3[nH]2)nc2ccccc21 (stereo not given)	1.6*	8.8*	-2	12*	3	.	1	15*
